From PubChem BioAssay AID1159580 (chemical genetic matrix, 2015)
Hit rate of the full screen: of about 5,500 compounds, about 2,000 (36%) were called active. Not shown: some 18% with an inconclusive outcome. Rule as the data show it: active = normalized growth mostly below about 0.91 (no sharp cut-off); inconclusive = no clear call, values can overlap the other calls; inactive = mostly above about 0.92. Some of the results follow.

Test: chemical genetic growth profiling, strain panel (AID 1159580);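 also: tested at 20 µM; growth read once vehicle control cultures reached saturation at 30 °C; 1 = growth at the plate median or of vehicle wells; lower values mean less growth of the strain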
Conditions: S. cerevisiae deletion strains, growth OD

Measured: normalized growth

CC(=O)Oc1c(C)cccc1C(=O)O
inactive: locus YAL013W, strain DEP1, hits give low values 1.01 | locus YAL021C, strain ccr4, hits give low values 0.989 | locus YAL026C, strain drs2, hits give low values 1.01 | locus YAL030W, strain snc1, hits give low values 0.992 | locus YBL061C, strain skt5, hits give low values 1.01 | locus YBR009C, strain hhf1, hits give low values 1.01 | locus YBR021W, strain FUR4, hits give low values 0.989 | locus YBR023C, strain chs3, hits give low values 1 | locus YBR171W, strain sec66, hits give low values 1.02 | locus YBR229C, strain ROT2, hits give low values 0.988 | locus YBR231C, strain swc5, hits give low values 1.02 | locus YBR279W, strain paf1, hits give low values 1.01 | locus YCL011C, strain gbp2, hits give low values 1.01 | locus YCL016C, strain dcc1, hits give low values 0.998 | locus YCL029C, strain bik1, hits give low values 1.01 | locus YCL061C, strain MRC1, hits give low values 1.01 | locus YCL069W, strain vba3, hits give low values 1.01 | locus YCR088W, strain abp1, hits give low values 1.02 | locus YDL005C, strain med2, hits give low values 1.02 | locus YDL035C, strain GPR1, hits give low values 1.01 | locus YDL040C, strain nat1, hits give low values 1 | locus YDL074C, strain BRE1, hits give low values 1 | locus YDL101C, strain DUN1, hits give low values 1.01 | locus YDL134C, strain PPH21, hits give low values 1.01 | locus YDL185W, strain tfp1, hits give low values 0.999 | locus YDL192W, strain arf1, hits give low values 1.02 | locus YDR001C, strain nth1, hits give low values 1.01 | locus YDR069C, strain doa4, hits give low values 1.01 | locus YDR101C, strain arx1, hits give low values 1.02 | locus YDR137W, strain rgp1, hits give low values 0.985 | locus YDR150W, strain NUM1, hits give low values 1.01 | locus YDR159W, strain sac3, hits give low values 0.981 | locus YDR162C, strain NBP2, hits give low values 1 | locus YDR195W, strain ref2 0.994 | locus YDR297W, strain sur2, hits give low values 0.987 | locus YDR318W, strain mcm21, hits give low values 1.02 | locus YDR334W, strain swr1, hits give low values 1.01 | locus YDR335W, strain msn5, hits give low values 0.989 | locus YDR388W, hits give low values 1.01 | locus YDR392W, strain spt3, hits give low values 0.957 | locus YDR502C, strain sam2, hits give low values 1.02 | locus YEL003W, strain gim4, hits give low values 1.03 | locus YEL037C, strain rad23, hits give low values 1.02 | locus YEL061C, strain CIN8 (second series), hits give low values 1.01 | locus YEL061C, strain CIN8, hits give low values 0.995 | locus YER015W, strain faa2, hits give low values 1.01 | locus YER016W, strain bim1, hits give low values 0.984 | locus YER110C, hits give low values 1.02 | locus YER111C, strain swi4, hits give low values 1.02 | locus YER155C, strain BEM2 (second series), hits give low values 1.01 | locus YER155C, strain BEM2, hits give low values 1.01 | locus YER167W, strain BCK2, hits give low values 1.01 | locus YFR010W, strain ubp6, hits give low values 1.02 | locus YGL078C, strain dbp3, hits give low values 1.01 | locus YGL086W, strain mad1, hits give low values 1.01 | locus YGL167C, strain pmr1, hits give low values 1.01 | locus YGL173C, strain kem1, hits give low values 1.02 | locus YGL227W, strain vid30, hits give low values 1.01 | locus YGL240W, strain doc1, hits give low values 0.971 | locus YGL248W, strain PDE1, hits give low values 1.01 | locus YGL253W, strain hxk2, hits give low values 1.01 | locus YGR078C, strain PAC10, hits give low values 1 | locus YGR135W, strain pre9, hits give low values 1 | locus YGR229C, strain SMI1, hits give low values 1.02 | locus YGR252W, strain gcn5, hits give low values 1 | locus YHR013C, strain ard1, hits give low values 1.01 | locus YHR027C, strain rpn1, hits give low values 0.991 | locus YHR030C, strain SLT2, hits give low values 1.01 | locus YHR079C, strain IRE1 (second series), hits give low values 1 | locus YHR094C, strain hxt1, hits give low values 1.01 | locus YHR129C, strain ARP1, hits give low values 1.01 | locus YHR142W, strain chs7, hits give low values 1.02 | locus YHR200W, strain rpn10, hits give low values 1.02 | locus YIL066C, strain RNR3, hits give low values 1.01 | locus YIL073C, strain SPO22, hits give low values 1.05 | locus YIL125W, strain kgd1, hits give low values 1.01 | locus YIR030C, strain dcg1, hits give low values 1.01 | locus YJL092W, strain hpr5, hits give low values 1.01 | locus YJL095W, strain BCK1 (second series), hits give low values 0.977 | locus YJL095W, strain BCK1, hits give low values 1.01 | locus YJL115W, strain asf1, hits give low values 1.02 | locus YJL129C, strain trk1, hits give low values 1.04 | locus YJL134W, strain LCB3, hits give low values 1.01 | locus YJL154C, strain vps35, hits give low values 1 | locus YJL164C, strain tpk1, hits give low values 0.997 | locus YJL166W, strain qcr8, hits give low values 1 | locus YJL168C, strain set2, hits give low values 1.01 | locus YJL187C, strain SWE1 (second series), hits give low values 1.01 | locus YJL187C, strain SWE1, hits give low values 0.983
